Experimental data: the supplement of paper PMC8699584
Structures can show the parent of a compound that is named as a salt. ± gives the standard deviation of the averaged measurements.

Each compound was assayed on Molm13 (assay: cell viability relative to DMSO control (bortezomib = 0%); higher = less growth inhibition). Details: 10 nM; 72 h.
Summary of the method: (§1)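 Cell viability was assessed by CellTiter-Glo luminescence. Acute myeloid leukemia cells were seeded at 1000 cells per well in 50 µL on a 384-well library of 679 compounds at a single 10 nM dose for 72 h. Per-plate linear regression set DMSO-treated cells at 100% and positive-control-treated cells at 0%.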

SMILES | cell viability
FC(F)(F)c1ccc(CNc2ccc(Cc3c[nH]c4ncccc34)cn2)cc1 | 76.9 ± 16%
O=C(Nc1cc(Oc2cc(F)c(NC(=O)C3(C(=O)Nc4ccc(F)cc4)CC3)cc2F)ccn1)C1CC1 [Altiratinib(DCC2701)] | 106 ± 12%
CNC(=O)c1ccccc1Sc1ccc2c(/C=C/c3ccccn3)n[nH]c2c1 [Axitinib] | 120 ± 7%
N#CC(=C(/N)Sc1ccccc1N)/C(C#N)=C(/N)Sc1ccccc1N | 104 ± 12%
O.O.O.O.O=C([O-])CC(O)(CC(=O)[O-])C(=O)[O-].[Li+].[Li+].[Li+] [Lithium citrate tribasic tetrahydrate] | 109 ± 1.3%
CNC(=O)c1ccc(Nc2ncc(C(F)(F)F)c(NCc3nccnc3N(C)S(C)(=O)=O)n2)cc1 | 90.2 ± 16%
COC(=O)c1c2c(c3ccccc3c1O)OC(C)(C)C=C2 [Mollugin] | 98 ± 1.6%
CC1(C)OC(=O)C=C[C@]2(C)[C@H]3CC[C@@]4(C)[C@H](c5ccoc5)OC(=O)[C@H]5O[C@]54[C@]3(C)C(=O)C[C@@H]12 [Obacunone] | 108 ± 7.3%
N#CC(=Cc1cc(Cl)cc(Cl)c1)c1cccnc1 | 116 ± 8.1%
O=C1NC(=O)/C(=C/c2cccc(C(F)(F)F)c2)S1 | 112 ± 15%
O=C(Nc1cccc(Cl)c1)Nc1ncc(CCNc2ncnc3ccsc23)s1 [SNS-314 Mesylate] | 64.7 ± 13%
Cc1ccc([N+](=O)[O-])cc1S(=O)(=O)N(C)/N=C/c1cnc2ccc(Br)cn12 [PIK-75 (hydrochloride)] | 94.7 ± 11%
NC(=O)c1ccc(NC(=O)NCc2cccc(C(=O)Nc3ccc4c(c3)CNCC4)c2)cc1 | 117 ± 25%
CC(=O)/C(C)=N/O [2,3-Butanedione 2-Monoxime] | 79.4 ± 21%
COc1cc2ncnc(Nc3ccc(O)c(Br)c3)c2cc1OC | 95.4 ± 24%
C#Cc1cccc(Nc2ncnc3cc4c(cc23)OCCOCCOCCO4)c1 [Icotinib Hydrochloride] | 100 ± 4.9%
COc1cc(-c2cc(-c3ccc(N4CCNCC4)cc3)cnc2C)cc(OC)c1OC | 111 ± 5.7%
C[C@@H]1O[C@@H](Oc2c(-c3cc(O)c(O)c(O)c3)oc3cc(O)cc(O)c3c2=O)[C@H](O)[C@H](O)[C@H]1O [Myricetrin] | 89.1 ± 14%
CC1(C)CNc2cc(NC(=O)c3cccnc3NCc3ccncc3)ccc21 [Motesanib (AMG-706)] | 106 ± 20%
COc1cc(Nc2ncc3c(n2)-c2ccc(Cl)cc2C(c2c(F)cccc2OC)=NC3)ccc1C(=O)O [MLN8237(Alisertib)] | 99.5 ± 6.3%

SMILES | cell viability
O=C1Nc2cc(Br)ccc2/C1=C1/Nc2ccccc2/C1=N\O | 109 ± 2.3%
O=c1ccc2ccccc2o1 [Coumarin] | 114 ± 8%
COc1cc2ncnc(Nc3ccc(Cl)cc3F)c2cc1OC | 108 ± 8.2%
COc1cc2nccc(Oc3ccc(NC(=O)Nc4ccc(F)cc4F)c(F)c3)c2cc1OC | 98.1 ± 2.7%
O=S(=O)(c1cccc2cnccc12)N1CCCNCC1 [Fasudil] | 109 ± 12%
COc1cc(OC)c(/C=C/S(=O)(=O)Cc2ccc(OC)c(NCC(=O)O)c2)c(OC)c1 | 99.3 ± 23%
CC[C@H](Nc1ncnc2[nH]cnc12)c1nc2cccc(F)c2c(=O)n1-c1ccccc1 [CAL-101 (Idelalisib, GS-1101)] | 93.7 ± 22%
CCCC(CCC)C(=O)O [Valproic Acid (sodium salt)] | 100 ± 10%
N#Cc1ccc(COc2ccc(-c3cccc4nc(NC(=O)C5CC5)nn34)cc2)cn1 [GLPG0634 analogue] | 107 ± 8.4%
C#Cc1cccc(Nc2ncnc3cc(OCCOC)c(OCCOC)cc23)c1 [Erlotinib hydrochloride] | 108 ± 9.8%
N#Cc1c(NC(=O)c2cccc3ccccc23)sc2c1CCCC2 | 102 ± 21%
CN1CCN(CCOc2cc(OC3CCOCC3)c3c(Nc4c(Cl)ccc5c4OCO5)ncnc3c2)CC1 [Saracatinib (AZD0530)] | 98.2 ± 3.5%
Cc1cc(NC(=O)c2cccc(NC(=O)/C=C/CN(C)C)c2)ccc1Nc1nccc(-c2cccnc2)n1 | 92 ± 6.9%
Cc1cc(Nc2nc(N[C@@H](C)c3ccc(F)cc3)c(C#N)cc2F)n[nH]1 | 123 ± 7.3%
CCOc1cc(/C=C(\C#N)C(N)=O)cc(CSc2ccccc2)c1O | 101 ± 44%
Cc1nc2ccc(-n3ncc(C(=O)c4cc5ccccc5[nH]4)c3N)cc2[nH]1 | 114 ± 3.2%
CC(C)n1nc(-c2cc3cc(O)ccc3[nH]2)c2c(N)ncnc21 | 103 ± 11%
CN(C)CCN(C)C(=O)c1ccc(NC(=O)Nc2ccc(-c3nc(N4CCOCC4)c4ccn(CC(F)(F)F)c4n3)cc2)cc1 | 87.9 ± 21%
Fc1ccc(-c2nc3n(c2-c2ccncc2)CCS3)cc1 | 102.8 ± 0.71%
Fc1ccc2[nH]ccc2c1-c1nc(N2CCOCC2)c2sc(CN3CCN(CC4CC4)CC3)cc2n1 | 111 ± 13%

The compounds below were run on Mv4-11 in the same assay as above. Details: 10 nM; 72 h.
Summary of the method: as §1

SMILES | cell viability
FC(F)(F)c1ccc(CNc2ccc(Cc3c[nH]c4ncccc34)cn2)cc1 | 110 ± 3.2%
O=C(Nc1cc(Oc2cc(F)c(NC(=O)C3(C(=O)Nc4ccc(F)cc4)CC3)cc2F)ccn1)C1CC1 [Altiratinib(DCC2701)] | 120 ± 8.4%
CNC(=O)c1ccccc1Sc1ccc2c(/C=C/c3ccccn3)n[nH]c2c1 [Axitinib] | 118 ± 10%
N#CC(=C(/N)Sc1ccccc1N)/C(C#N)=C(/N)Sc1ccccc1N | 129 ± 2.2%
O.O.O.O.O=C([O-])CC(O)(CC(=O)[O-])C(=O)[O-].[Li+].[Li+].[Li+] [Lithium citrate tribasic tetrahydrate] | 114 ± 1.7%
CNC(=O)c1ccc(Nc2ncc(C(F)(F)F)c(NCc3nccnc3N(C)S(C)(=O)=O)n2)cc1 | 99.5 ± 3.4%
COC(=O)c1c2c(c3ccccc3c1O)OC(C)(C)C=C2 [Mollugin] | 100 ± 7.8%
CC1(C)OC(=O)C=C[C@]2(C)[C@H]3CC[C@@]4(C)[C@H](c5ccoc5)OC(=O)[C@H]5O[C@]54[C@]3(C)C(=O)C[C@@H]12 [Obacunone] | 109 ± 19%
N#CC(=Cc1cc(Cl)cc(Cl)c1)c1cccnc1 | 108 ± 7.3%
O=C1NC(=O)/C(=C/c2cccc(C(F)(F)F)c2)S1 | 119 ± 17%
O=C(Nc1cccc(Cl)c1)Nc1ncc(CCNc2ncnc3ccsc23)s1 [SNS-314 Mesylate] | 84.75 ± 0.26%
Cc1ccc([N+](=O)[O-])cc1S(=O)(=O)N(C)/N=C/c1cnc2ccc(Br)cn12 [PIK-75 (hydrochloride)] | 92.2 ± 7.8%
NC(=O)c1ccc(NC(=O)NCc2cccc(C(=O)Nc3ccc4c(c3)CNCC4)c2)cc1 | 119 ± 19%
CC(=O)/C(C)=N/O [2,3-Butanedione 2-Monoxime] | 119 ± 7.6%
COc1cc2ncnc(Nc3ccc(O)c(Br)c3)c2cc1OC | 112 ± 14%
C#Cc1cccc(Nc2ncnc3cc4c(cc23)OCCOCCOCCO4)c1 [Icotinib Hydrochloride] | 105 ± 9.2%
COc1cc(-c2cc(-c3ccc(N4CCNCC4)cc3)cnc2C)cc(OC)c1OC | 107 ± 3.6%
C[C@@H]1O[C@@H](Oc2c(-c3cc(O)c(O)c(O)c3)oc3cc(O)cc(O)c3c2=O)[C@H](O)[C@H](O)[C@H]1O [Myricetrin] | 112 ± 35%
CC1(C)CNc2cc(NC(=O)c3cccnc3NCc3ccncc3)ccc21 [Motesanib (AMG-706)] | 107 ± 5.2%
COc1cc(Nc2ncc3c(n2)-c2ccc(Cl)cc2C(c2c(F)cccc2OC)=NC3)ccc1C(=O)O [MLN8237(Alisertib)] | 114 ± 4.2%

SMILES | cell viability
O=C1Nc2cc(Br)ccc2/C1=C1/Nc2ccccc2/C1=N\O | 91.4 ± 8.7%
O=c1ccc2ccccc2o1 [Coumarin] | 114 ± 24%
COc1cc2ncnc(Nc3ccc(Cl)cc3F)c2cc1OC | 102 ± 6.2%
COc1cc2nccc(Oc3ccc(NC(=O)Nc4ccc(F)cc4F)c(F)c3)c2cc1OC | 103 ± 5.7%
O=S(=O)(c1cccc2cnccc12)N1CCCNCC1 [Fasudil] | 104 ± 9.1%
COc1cc(OC)c(/C=C/S(=O)(=O)Cc2ccc(OC)c(NCC(=O)O)c2)c(OC)c1 | 124 ± 8.1%
CC[C@H](Nc1ncnc2[nH]cnc12)c1nc2cccc(F)c2c(=O)n1-c1ccccc1 [CAL-101 (Idelalisib, GS-1101)] | 105 ± 6.2%
CCCC(CCC)C(=O)O [Valproic Acid (sodium salt)] | 104 ± 10%
N#Cc1ccc(COc2ccc(-c3cccc4nc(NC(=O)C5CC5)nn34)cc2)cn1 [GLPG0634 analogue] | 119 ± 3.4%
C#Cc1cccc(Nc2ncnc3cc(OCCOC)c(OCCOC)cc23)c1 [Erlotinib hydrochloride] | 121 ± 20%
N#Cc1c(NC(=O)c2cccc3ccccc23)sc2c1CCCC2 | 114 ± 4.2%
CN1CCN(CCOc2cc(OC3CCOCC3)c3c(Nc4c(Cl)ccc5c4OCO5)ncnc3c2)CC1 [Saracatinib (AZD0530)] | 106 ± 6.2%
Cc1cc(NC(=O)c2cccc(NC(=O)/C=C/CN(C)C)c2)ccc1Nc1nccc(-c2cccnc2)n1 | 113 ± 5.2%
Cc1cc(Nc2nc(N[C@@H](C)c3ccc(F)cc3)c(C#N)cc2F)n[nH]1 | 99.4 ± 3.3%
CCOc1cc(/C=C(\C#N)C(N)=O)cc(CSc2ccccc2)c1O | 115 ± 15%
Cc1nc2ccc(-n3ncc(C(=O)c4cc5ccccc5[nH]4)c3N)cc2[nH]1 | 110 ± 12%
CC(C)n1nc(-c2cc3cc(O)ccc3[nH]2)c2c(N)ncnc21 | 96.2 ± 30%
CN(C)CCN(C)C(=O)c1ccc(NC(=O)Nc2ccc(-c3nc(N4CCOCC4)c4ccn(CC(F)(F)F)c4n3)cc2)cc1 | 105 ± 3.9%
Fc1ccc(-c2nc3n(c2-c2ccncc2)CCS3)cc1 | 98.2 ± 4.3%
Fc1ccc2[nH]ccc2c1-c1nc(N2CCOCC2)c2sc(CN3CCN(CC4CC4)CC3)cc2n1 | 119 ± 7.6%
